NPC1 promoter act: NPC1 promoter activation; 320,000 tested, 2.4% active; Huh7 NPC1 promoter luciferase reporter, 24 h; Potency, µM (highest dose often 9.22 µM), for the others: at the top dose activation, hits mostly activators; note: % of control where 0% means no effect; nearly all actives have a fitted effect of over 60% in size
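Luminescence read-out of NPC1 promoter-driven luciferase in stably transfected Huh7 cells; compounds delivered in DMSO and left 24 h at 37C, 5% CO2, qHTS titration format.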
SMN2 splice up: increases expression of the SMN2 splice variant; HEK293 SMN2-luciferase splicing reporter, luminescence, 30-36 h; AID 1458; Potency, µM (doses to about 46.1 µM), inactives show at the top dose activity change, positive = activation, hits mostly activators; 210,000 tested, 2.8% active; note: % of control where 0% means no effect; nearly all actives have a fitted effect of over 55% in size
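HEK293 cells carry an SMN2 minigene-luciferase reporter in which exon 7 inclusion puts luciferase in frame. Cells were seeded at 2000 cells/well, attached for 10-12 hours, then exposed to compounds for 30-36 hours at 37C before ONE-Glo luminescence.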
ELG1 genotoxic: induces genotoxicity in HEK293T cells with luciferase-tagged ELG1. HEK293T ELG1-luciferase reporter, luminescence, 16 h. Potency, µM (titrated, usually from 46 µM), inactives show top-dose activity change, positive = activation, most hits filed as activators. 330,000 tested, 1.3% active; note: % of control where 0% means no effect; nearly all actives have a fitted effect of over 60% in size
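HEK293T cells expressing luciferase-tagged ELG1 were treated with compound or DMSO for 16 hr at 37°C. Luciferase activity was then read after 30 min with ONE-Glo at room temperature; rising signal flags genetic stress.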
p53 reactivation: mutant p53 re-activation in reporter cells; H1299 p53-A138V BP100-luciferase reporter, luminescence, 24 h; Potency, µM (doses to about 92.2 µM), for the others: top-dose activity change, positive = activation, hits mostly activators; 320,000 tested, 0.063% active; note: % of control where 0% means no effect; nearly all actives have a fitted effect of over 45% in size
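p53-null H1299 cells stably carrying temperature-sensitive p53-A138V and a BP100-luciferase reporter were pinned with compounds (4-point, 1:5 series) and held 24 hrs at 37 deg C. Luminescence was read 10 min after detection reagent.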
FLuc modulator: firefly luciferase modulation, counter-screen for miR-21 project; P08659; purified FLuc, Km substrates, luminescence inhibition; Potency, µM (titrated, usually from 57.5 µM), inactives show at the top dose activity change, negative = inhibition, hits mostly inhibitors; 360,000 tested, 6.9% active; AID 588342;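 note: plate controls were vehicle for no effect and reference inhibitor for full effect; nearly all actives have a fitted effect of over 55% in size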
Target sequence (P08659 whole entry, looked up): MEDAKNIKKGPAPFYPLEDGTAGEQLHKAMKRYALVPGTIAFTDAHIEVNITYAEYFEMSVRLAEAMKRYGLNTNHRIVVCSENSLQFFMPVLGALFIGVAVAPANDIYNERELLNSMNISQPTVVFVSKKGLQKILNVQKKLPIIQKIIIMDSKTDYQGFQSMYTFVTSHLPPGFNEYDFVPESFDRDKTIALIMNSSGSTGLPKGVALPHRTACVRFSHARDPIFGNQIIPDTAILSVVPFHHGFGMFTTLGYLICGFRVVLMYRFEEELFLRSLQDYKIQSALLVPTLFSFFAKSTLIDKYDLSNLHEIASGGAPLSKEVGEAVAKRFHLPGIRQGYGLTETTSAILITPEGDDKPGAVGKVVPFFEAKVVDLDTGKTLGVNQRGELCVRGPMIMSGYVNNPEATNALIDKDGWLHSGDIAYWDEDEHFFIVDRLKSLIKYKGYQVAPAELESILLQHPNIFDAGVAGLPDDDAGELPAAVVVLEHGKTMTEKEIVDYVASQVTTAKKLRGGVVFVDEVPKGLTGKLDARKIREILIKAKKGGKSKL
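Purified P. pyralis luciferase, 10 nM final, with Km-level 10 uM D-luciferin and 10 uM ATP in 50 mM Tris acetate pH 7.5, 10 mM Mg acetate, 0.01% Tween-20, 0.05% BSA; 6-point qHTS titration about 60 µM downward; luminescence read.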
Rab9 prom act: activators of Rab9 promoter. Potency, µM (titrated, usually from 9.22 µM), for inactives: at the highest dose activation, negative = inhibition, actives largely listed as activators. 320,000 tested, 2.8% active. Huh7 Rab9 promoter-luciferase reporter, luminescence, 24 h. AID 485297; note: % of control where 0% means no effect; nearly all actives have a fitted effect of over 60% in size
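Promoter activation is measured as luciferase luminescence in Huh7 cells stably transfected with a Rab9 promoter–luciferase construct, following 24 h compound exposure at 37 °C and 10 min reagent incubation at ambient temperature.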
Starred values were filed as active, the others as inactive; [ ] = remark or other dose. Most compounds without a hit are left out; they make up all but 7.3% or so of the library. Calls come from the whole dose curve; as a rule, active = well fitted curve in the direction sought with a large enough effect; inconclusive = small, poorly fitted or top-dose-only effect, or another doubt; inactive = no such curve, though single readings can be large; an effect the other way counts as inactive or inconclusive. Potency is the fitted concentration of half-maximal effect.

How did C[C@H](Cc1ccccc1)Nc1ncnc2c1ncn2[C@@H]1O[C@H](CO)[C@@H](O)[C@H]1O do in these assays?
NPC1 promoter act: -2%; SMN2 splice up: 10%; ELG1 genotoxic: 13µM*; p53 reactivation: 4%; FLuc modulator: -3%; Rab9 prom act: 13%

How did CCOC(=O)CCSc1nc(C)c2cc(OC)ccc2n1 do in these assays?
NPC1 promoter act: inconclusive; SMN2 splice up: 12%; ELG1 genotoxic: inconclusive; p53 reactivation: inconclusive; FLuc modulator: 13µM*; Rab9 prom act: inconclusive

What do the screens show for `CNC(=O)c1ccccc1NC(=O)c1cccc(S(=O)(=O)N2CCCCC2)c1`?
NPC1 promoter act: -3%; ELG1 genotoxic: -7%; p53 reactivation: -8%; FLuc modulator: 0%; Rab9 prom act: -7%

What do the screens show for `Nc1nc(CN2CCCCCC2)nc(Nc2ccccc2)n1`?
NPC1 promoter act: 7%; SMN2 splice up: 7%; ELG1 genotoxic: 2%; p53 reactivation: 7%; FLuc modulator: 0%; Rab9 prom act: -2%

How did COc1ccc(-n2cc(CN(C)CCO)c(-c3cccc(F)c3)n2)cc1 do in these assays?
NPC1 promoter act: 0.45µM*; ELG1 genotoxic: inconclusive; p53 reactivation: 17%; FLuc modulator: 2.1µM*; Rab9 prom act: 0.63µM*

What do the screens show for `CCOC(=O)c1ccc(Nc2ncccc2[N+](=O)[O-])cc1`?
NPC1 promoter act: 2.5µM*; ELG1 genotoxic: inconclusive; p53 reactivation: 12%; FLuc modulator: 7.6µM*; Rab9 prom act: 1µM*

What do the screens show for `COc1ccc(N2CCN(c3ccc(NC(=O)C4CCCCC4)cc3C#N)CC2)cc1`?
NPC1 promoter act: -1%; SMN2 splice up: 21%; ELG1 genotoxic: 0%; p53 reactivation: -4%; FLuc modulator: 6%; Rab9 prom act: -4%

How did Cc1ccc(C)c(N(CC(=O)Nc2ccc(-c3nc4ccc(C)cc4s3)cc2)S(C)(=O)=O)c1 do in these assays?
NPC1 promoter act: 9%; SMN2 splice up: 26%; ELG1 genotoxic: 1%; p53 reactivation: 6%; FLuc modulator: -17%; Rab9 prom act: -2%

What do the screens show for `Cc1ccc(-n2cc(-c3ccccc3)[nH]c2=O)cc1F`?
NPC1 promoter act: 3.2µM*; SMN2 splice up: 25µM*; ELG1 genotoxic: inconclusive; p53 reactivation: inconclusive; FLuc modulator: inconclusive; Rab9 prom act: 3.2µM*

Results for Cc1ccc(CN2CCN(CC(C)C)C(CCO)C2)s1 (stereo unspecified) ?
NPC1 promoter act: 25%; ELG1 genotoxic: inconclusive; p53 reactivation: 17%; FLuc modulator: 17µM*; Rab9 prom act: inconclusive

Results for CC1(C(=O)N2CC3(CC(c4cccc(NC(=O)CC(c5ccccc5)c5ccccc5)c4)=NO3)C[C@@H]2C(N)=O)CC1 (stereo partly specified) ?
NPC1 promoter act: -14%; ELG1 genotoxic: -5%; p53 reactivation: -1%; FLuc modulator: 5%; Rab9 prom act: -1%

Results for Cc1ccc(C)c(OCC(=O)O/N=C(\N)c2cccnc2)c1 ?
NPC1 promoter act: -1%; ELG1 genotoxic: 4%; p53 reactivation: 0%; FLuc modulator: -18%; Rab9 prom act: 11%

Results for COc1cc(C(=O)OCC(=O)c2cc(C)n(CC3CCCO3)c2C)cc(OC)c1C (stereo unspecified) ?
NPC1 promoter act: 3%; ELG1 genotoxic: 3%; p53 reactivation: 7%; FLuc modulator: 17µM*; Rab9 prom act: 5%

How did CCOc1cc(/C=N/NC(=O)c2ccc(CN3CCOCC3)cc2)ccc1OC do in these assays?
NPC1 promoter act: -8%; SMN2 splice up: -11%; ELG1 genotoxic: -4%; p53 reactivation: -3%; FLuc modulator: -11%; Rab9 prom act: -3%

Results for Cc1ccc(C(=O)COC(=O)c2ccc(O)cc2)cc1 ?
NPC1 promoter act: inconclusive; ELG1 genotoxic: inconclusive; p53 reactivation: 30%; FLuc modulator: 11µM*; Rab9 prom act: 3.2µM*

How did Cc1cc(C)nc(SCc2cccc(C(=O)O)c2)n1 do in these assays?
NPC1 promoter act: -1%; SMN2 splice up: inconclusive; ELG1 genotoxic: 1%; p53 reactivation: -6%; FLuc modulator: -16%; Rab9 prom act: 3%

How did CC(C)c1ccc(NC(=O)C(C)N(c2ccccc2)S(C)(=O)=O)cc1 (stereo unspecified) do in these assays?
SMN2 splice up: -18%; FLuc modulator: -7%

How did CCc1ccccc1NC(=O)c1ccc2c(SCC(=O)O)c3c(nc2c1)CCC3 do in these assays?
SMN2 splice up: 0%; FLuc modulator: inconclusive

Results for Cc1ccc(NC(=O)c2nc(S(=O)(=O)Cc3ccccc3C)ncc2Cl)cc1C ?
NPC1 promoter act: -24%; ELG1 genotoxic: -17%; p53 reactivation: -35%; FLuc modulator: 11µM*; Rab9 prom act: -16%

What do the screens show for `Cc1cccc(C)c1NC(=O)CSc1nc2ncccc2o1`?
FLuc modulator: -3%

What do the screens show for `O=C(c1cc(-c2ccccc2Cl)on1)N1CCCC1`?
NPC1 promoter act: inconclusive; ELG1 genotoxic: inconclusive; p53 reactivation: 20%; FLuc modulator: 1.2µM*; Rab9 prom act: inconclusive

What do the screens show for `O=C(Nc1nc(-c2ccc(Br)cc2)cs1)c1cccnc1`?
NPC1 promoter act: -11%; SMN2 splice up: -17%; ELG1 genotoxic: 15%; p53 reactivation: 5%; FLuc modulator: 1%; Rab9 prom act: -11%

How did O=C(CSc1nc2ccsc2c(=O)n1NC(=O)c1ccccc1)Nc1nccs1 do in these assays?
NPC1 promoter act: 12%; SMN2 splice up: 20µM*; ELG1 genotoxic: 7%; p53 reactivation: inconclusive; FLuc modulator: -7%; Rab9 prom act: 25%

What do the screens show for `CCOC(=O)CC1COCCN1C(=O)c1ccc2oc(Cc3ccccc3)nc2c1` (stereo unspecified)?
NPC1 promoter act: inconclusive; ELG1 genotoxic: inconclusive; p53 reactivation: inconclusive; FLuc modulator: 12µM*; Rab9 prom act: 3.2µM*

Results for CCCCCN(C(=O)CCC(=O)OCc1cccc(C(F)(F)F)c1)c1c(N)n(CCCC)c(=O)[nH]c1=O ?
NPC1 promoter act: -3%; ELG1 genotoxic: 1%; p53 reactivation: 3%; FLuc modulator: 6%; Rab9 prom act: 0%

Results for O=C(/C=C/N1CCOCC1)c1coc2ccccc12 ?
NPC1 promoter act: 1.6µM*; ELG1 genotoxic: inconclusive; p53 reactivation: inconclusive; FLuc modulator: 9.5µM*; Rab9 prom act: 1.4µM*

Results for CCc1cccc(C)c1NC(=O)C1CCN(c2nnc(C)c3c(C)n(-c4ccccc4)nc23)CC1 ?
FLuc modulator: 0%

Results for COc1ccc(NC(=O)CN(C)C(=O)c2ccc(S(=O)(=O)Nc3ccccc3F)cc2)cc1 ?
NPC1 promoter act: 2%; ELG1 genotoxic: 23%; p53 reactivation: 12%; FLuc modulator: 13µM*; Rab9 prom act: -5%

What do the screens show for `CCOC(=O)c1sc(-n2[nH]c(C)cc2=O)nc1C`?
NPC1 promoter act: 11%; SMN2 splice up: -3%; ELG1 genotoxic: 2%; p53 reactivation: 1%; FLuc modulator: 15µM*; Rab9 prom act: 2%

How did CC(=O)Nc1ccc(S(=O)(=O)NCc2cccn2Cc2cccc(C)c2)cc1 do in these assays?
FLuc modulator: -2%

From PubChem
